# Data as given in PubChem BioAssay (NCATS).
# Where “and” joins values, the source holds several entries; their conditions need not be identical. Equal values may be shown once. Results filed as inconclusive are left out. Entries that show only a call come without a potency. A number with no mark means an inactive call. Calls of active or inactive are those of the source. The call rests on the fitted dose curve; in most records, active means well fitted curve in the direction sought with a large enough effect; inconclusive means small, poorly fitted or top-dose-only effect, or another doubt; inactive means no such curve, though single readings can be large; an effect the other way counts as inactive or inconclusive.
# Experiments:
# [1] = target: Cellular tumor antigen p53 (Homo sapiens) (UniProt P04637); assay: Primary qHTS for small molecule compounds that upregulate eGFP-tagged delta133p53alpha (in N-terminal) cells. (AID 2060322); details: NCI-H358 eGFP-delta133p53alpha fluorescence, 24 h; activation: active compounds read high; further: nearly all actives have a fitted effect of over 75% in size; further: potency means the concentration at half of the fitted maximal effect; on activation: series mostly up to about 56 µM
# Method in brief: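 NCI-H358 cells pre-induced 24 h with 10 ng/ml doxycycline to express N-terminal eGFP-delta133p53alpha, then dosed 24 h at 37C without doxycycline; fixed, Hoechst-stained, GFP intensity by laser scanning cytometry, normalized to DMSO (0%) and 57.5 uM 5-azacytidine (100%).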
# [2] = target: Aldehyde dehydrogenase, mitochondrial (Homo sapiens) (UniProt P05091); assay: qHTS for Inhibitors of the Aldehyde Dehydrogenase Family (ALDH2) Primary screen (AID 2061308); further: nearly all actives have a fitted effect of over 55% in size
# [3] = target: Retinaldehyde dehydrogenase 3 (Homo sapiens) (UniProt P47895); assay: qHTS for Inhibitors of the Aldehyde Dehydrogenase Family (ALDH1A3) Primary screen (AID 2061315)
# Cellular tumor antigen p53 (Homo sapiens), sequence (P04637 whole entry, looked up): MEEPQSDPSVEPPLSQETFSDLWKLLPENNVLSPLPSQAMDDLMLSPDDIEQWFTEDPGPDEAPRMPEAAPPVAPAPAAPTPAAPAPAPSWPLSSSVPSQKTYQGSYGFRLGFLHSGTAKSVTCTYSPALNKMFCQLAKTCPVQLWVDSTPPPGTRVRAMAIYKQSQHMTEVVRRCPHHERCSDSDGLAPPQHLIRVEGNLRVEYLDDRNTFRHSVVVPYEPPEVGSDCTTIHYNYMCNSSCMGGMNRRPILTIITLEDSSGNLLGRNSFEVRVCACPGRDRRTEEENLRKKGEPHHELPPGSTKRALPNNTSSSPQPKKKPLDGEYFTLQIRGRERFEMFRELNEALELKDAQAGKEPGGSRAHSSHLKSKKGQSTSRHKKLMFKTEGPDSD
SMILES,activation [1] [%],Potency [2],Potency [3],Potency [1]
CO[C@@H]1[C@H](O)CCC2(CO2)[C@H]1[C@@]1(C)O[C@@H]1CC=C(C)C (stereo partly drawn),0.763,inactive,inactive,–
COc1c(CCC(=O)O)cccc1O[C@@H]1O[C@H](CO)[C@@H](O)[C@H](O)[C@H]1O,-4.58,inactive,inactive,–
CC1CC2(O)OC(=O)C3=C2C(CCC3)[C@@]12C[C@@H](c1ccoc1)OC2=O (stereo partly drawn),-12.2,inactive,inactive,–
CC1CCC2C(C)(C)C(O)CCC2(C)C12Cc1c(O)cc3c(c1O2)CN(C(CCC(N)=O)C(=O)O)C3=O (stereo not drawn),-13.7,inactive,inactive,–
C[C@@H]1C(=O)O[C@H](C)[C@H]1C[C@@H](O)[C@](C)(O)[C@H]1CC[C@@]2(O)C3=CC(=O)[C@@H]4C[C@@H](O)[C@@H](O)C[C@]4(C)C3CC[C@]12C (stereo partly drawn),-5.36,inactive,inactive,–
CC(C)=C[C@@H]1[C@H](CO[C@@H]2O[C@H](CO)[C@@H](O)[C@H](O)[C@H]2O)C1(C)C,-9.82,inactive,inactive,–
COC1=Cc2c(nc3n(c2=O)C(C)C(=O)NC3(O)C(C)C)OC=C1 (stereo not drawn),-17.6,inactive,inactive,–
CC(=O)OC/C(=C/C(=O)O)CC[C@@H]1C(C=O)=CC[C@@H]2C(C)(C)CCC[C@@]12C,-32.8,inactive,inactive,–
O=C(/C=C/c1ccc(O)cc1)OCC1=C[C@@H](O)[C@@H]2C=CO[C@@H](O[C@@H]3O[C@H](CO)[C@@H](O)[C@H](O)[C@H]3O)[C@H]12,-9.16,inactive,inactive,–
COC(=O)C1=CO[C@@H](O[C@@H]2O[C@H](CO)[C@@H](O)[C@H](O)[C@H]2O)[C@H]2[C@@H]1C=C[C@]21C=C([C@H](C)OC(=O)/C=C/c2ccc(O)cc2)C(=O)O1,–,inactive,inactive,2.51 µM (active)
Cc1ccccc1N1CCN(S(=O)(=O)C[C@]23CC[C@H](C[C@@H]2NC(=O)[C@@H](N)CCS(C)(=O)=O)C3(C)C)CC1,3.67,inactive,inactive,–
CC1COC2(OC3CC4C5CC(O[C@@H]6O[C@H](C)[C@@H](O[C@@H]7O[C@@H](C)[C@H](O)[C@@H](O)[C@H]7O)[C@H](O)[C@H]6O)C6CC(O)CCC6(C)C5CCC4(C)C3C2C)C(O)C1 (stereo partly drawn),-10.7,inactive,inactive,–
Cc1ccccc1C(=O)N1CC/C(=N\OS(=O)(=O)O)c2ccc(Cl)cc21,-1.67,inactive,inactive,–
CC12CCC(OC3OC(CO)C(O)C(OC4OC(CO)C(O)C(O)C4O)C3O)CC1=CCC1C2CCC2(C)/C(=C3/COC(=O)C3)CCC12O (stereo not drawn),-13,inactive,inactive,–
C/C(=C\C(=O)C[C@@]12C(=O)O[C@]3(C)CC[C@H]1C[C@H]23)C(N)=O,9.92,inactive,inactive,–
CC1(C)CC2C(C1)C1(C)CCC13OC3(CO)C2O (stereo not drawn),-14.3,inactive,inactive,–
OC[C@H]1O[C@@H](Oc2ccccc2)[C@H](O)[C@@H](O)[C@@H]1O,-0.893,inactive,inactive,–
CC(CC12CCCN1C(=O)C1CCCN1C2=O)OC(N)=O (stereo not drawn),-18.3,inactive,inactive,–
CC(=O)O[C@H]1CC[C@]2(C)[C@H]3CC[C@]4(C)Oc5oc(C)cc(=O)c5C[C@H]4[C@]3(C)CC[C@H]2C1(C)C,0,inactive,inactive,–
CC(=O)O[C@@H]1C[C@@H](C)[C@](O)(CCC2=CC(=O)OC2)[C@@]2(C)CCCC(C)(C)C12 (stereo partly drawn),-29.8,inactive,inactive,–
CCNC(=O)[C@@H]1CCCN1C(=O)[C@H](CCCN=C(N)N)NC(=O)[C@H](CC(C)C)NC(=O)[C@@H](C)NC(=O)[C@H](Cc1ccc(O)cc1)NC(=O)[C@H](CO)NC(=O)[C@H](Cc1c[nH]c2ccccc12)NC(=O)[C@H](Cc1cnc[nH]1)NC(=O)[C@@H]1CCC(=O)N1,-6.33,inactive,inactive,–
C=C1CCC2(OC1)OC1CC3C4CC=C5CC(O)CC(O[C@@H]6OC[C@H](OC(=O)C(O)C(C)CC)[C@H](O)[C@H]6O[C@@H]6O[C@@H](C)[C@H](O)[C@@H](O)[C@H]6O)C5(C)C4CCC3(C)C1C2C (stereo partly drawn),11.6,inactive,inactive,–
Cc1cnn(-c2ccccc2)c1NC(=O)COCc1ccccc1,0.333,inactive,inactive,–
C/C(=N\O)c1ccc(OCC(=O)N2CCCCC2)cc1,3.35,inactive,inactive,–
O=C(O)Cc1cn(C2OCC(O)C(O)C2O[C@@H]2O[C@H](CO)[C@@H](O)[C@H](O)[C@H]2O)c2ccccc12 (stereo partly drawn),3.82,inactive,inactive,–
CC1(C)CC[C@]2(C(=O)O)CC[C@]3(C)C(=CCC4[C@@]5(C)CC[C@H](O)C(C)(C)C5CC[C@]43C)C2C1 (stereo partly drawn),-0.763,inactive,inactive,–

SMILES,activation [1] [%],Potency [2],Potency [3],Potency [1]
C/C=C(\C)C(=O)OC1C2(O)CC3=C4CC(=O)OC(c5ccoc5)C4(C)CCC3C(C)(C2=O)C(C(OC(C)=O)C(=O)OC)C1(C)C (stereo not drawn),-7.63,inactive,inactive,–
COc1c2c(c(C)c3c1C(=O)OC3)OC1(C)CC(O)C(C(C)(C)O)C(C)(CCC(=O)O)C1C2 (stereo not drawn),8.4,inactive,inactive,–
C=C(C(=O)O)C1CC(O)C2(C)CCCC(C)(O)C2C1 (stereo not drawn),1.53,inactive,inactive,–
C=C1CC2[C@]3(C)C(=C(O)C(=O)[C@@]2(C)[C@]2(C(=O)OC)C(=O)C(C)OC(=O)[C@@]12C)C(C)(C)C(=O)CC3O (stereo partly drawn),18.3,inactive,inactive,–
COc1ccc2c3ccnc4ccc(=O)n(c2c1)c43,17,inactive,inactive,–
COC(=O)C1=COC(OC2OC(CO)C(O)C(O)C2O)C2C(C)C(OC(=O)/C=C/c3ccc(O)cc3)C(O)C12 (stereo not drawn),-8.93,inactive,inactive,–
O=C(OCc1ccccc1O[C@@H]1O[C@H](CO)[C@@H](O)[C@H](O)[C@H]1O)C1(O)C=CCCC1O (stereo partly drawn),-2.29,inactive,inactive,–
COc1cc(/C=C/C(=O)O[C@@H]2O[C@H](CO)[C@@H](O)[C@H](O)[C@H]2O)ccc1O,4.46,inactive,inactive,–
CN[C@H](CC(C)C)C(=O)N[C@H]1C(=O)N[C@@H](CC(N)=O)C(=O)N[C@H]2C(=O)N[C@H]3C(=O)N[C@H](C(=O)N[C@H](C(=O)O)c4cc(O)cc(O)c4-c4cc3ccc4O)[C@H](O[C@H]3C[C@](C)(N)[C@@H](O)[C@H](C)O3)c3ccc(c(Cl)c3)Oc3cc2cc(c3O[C@@H]2O[C@H](CO)[C@@H](O)[C@H](O)[C@H]2O[C@H]2C[C@](C)(NCc3ccc(-c4ccc(Cl)cc4)cc3)[C@@H](O)[C@H](C)O2)Oc2ccc(cc2Cl)[C@H]1O,27,inactive,inactive,–
COCC1OC(n2cnc3c(=O)[nH]cnc32)C(O)C1O (stereo not drawn),6.11,inactive,inactive,–
COC(=O)C1C(c2ccc(O)cc2)C(C(=O)O)C1c1ccc(O)cc1 (stereo not drawn),-18.3,inactive,inactive,–
COc1ccc2c(c1)C[C@H](C(=O)Nc1ccc(-c3cn[nH]c3)cc1OCCN(C)C)CO2,-0.893,inactive,inactive,–
C=C(C)[C@@H]1CC=C(COC(=O)NC(=O)c2ncn3c(=O)n(C)nnc23)CC1,10,inactive,inactive,–
C[C@H](O)[C@H](O)/C=C/c1cccc(O)c1CO,-15.3,inactive,inactive,–
COC(=O)c1ccc(OC)cc1O[C@@H]1O[C@H](CO[C@@H]2OC[C@@H](O)[C@H](O)[C@H]2O)[C@@H](O)[C@H](O)[C@H]1O,-22.3,inactive,inactive,–
C[C@]12CC[C@@H]3c4ccc(O[C@@H]5O[C@H](C(=O)O)[C@@H](O)[C@H](O)[C@H]5O)cc4CC[C@H]3[C@@H]1CCC2=O,-7,inactive,inactive,–
CC[C@]12CCCN3CCc4c(n(c5ccccc45)C(=O)C1)[C@@H]32,–,inactive,inactive,13.8 µM (active) and 10.7 µM (active)
CCC(C)/C=C(C)/C=C/C1=CC2=C(Cl)C(=O)C(C)(OC(C)=O)C(=O)C2=CN1CCCCC(N)C(=O)O (stereo not drawn),-16.8,inactive,inactive,–
CCOC(=O)C(CCc1ccccc1)NC(C)C(=O)N1C(=O)N(C)CC1C(=O)O (stereo not drawn),-5.25,inactive,inactive,–
CC1=CC(=O)CC(C)(C)C1/C=C/C(C)OC1OC(COC2OCC(O)C(O)C2O)C(O)C(O)C1O (stereo not drawn),8.93,inactive,inactive,–
C=C(CCO)C(=O)OCC1OCC(OC(=O)C(=C)CCO[C@@H]2O[C@H](CO)[C@@H](O)[C@H](O)[C@H]2O)C(O)C1O (stereo partly drawn),-8.4,inactive,inactive,–
C=C1[C@H]2CC[C@]3(O)[C@@](CC[C@@H]4[C@](C)(C(=O)O)CCC[C@]43C)(C2)[C@H]1OC(=O)/C(C)=C\C,15.2,inactive,inactive,–
C=CC1(C)CC(OC(=O)/C(C)=C\COC(C)=O)C(C(=C)C(=O)O)C(O)C1C(=C)CO (stereo not drawn),0,inactive,inactive,–
C[C@@H]1C[C@@H](O)[C@@]23CO[C@]2(CO)C[C@@H](O)CC3[C@@]12CC(c1ccoc1)OC2=O (stereo partly drawn),-7.14,inactive,inactive,–
O=C(CCCN1CCN(c2ccc(F)cc2)CC1)NC1c2ccccc2CSc2ccccc21 (stereo not drawn),-15,inactive,inactive,–
